Experimental findings from PubChem BioAssay (NCATS) are described below.

Experiment [1] concerns the target Lysosomal acid glucosylceramidase (Homo sapiens) (UniProt P04062). Description: Glucocerebrosidase-p2 (AID 348; in the data active = potency below about 10 µM; also: potency is read from the fitted curve at half-maximal effect). Conditions: purified GBA, blue fluorogenic substrate, 40 min. In a few lines: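 Normal human glucocerebrosidase (0.2 nM) with blue fluorogenic substrate (80 uM final) in citrate/phosphate pH 5.9 with 10mM sodium taurocholate, 0.01% tween-20; 40 min RT, NaOH/glycine stop; fluorescence Ex 365/Em 440; AC50 from a titration from 0.6 nM upwards.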

Experiment [2] in a line: AP1 Signaling Pathway (AID 357).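 Also: ME-180 reporter cells stimulated with EGF at its EC50 level; % is scaled to controls: 0 for no effect and ±100 for the full control effect.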 Conditions: ME-180 AP-1-bla reporter, EGF-induced, beta-lactamase ratio, 5 h; at 7.69 µM (top of the series) unless noted. In outline: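 In this screen, ME-180 cells in Opti-MEM with 0.5% dialyzed FBS received EC50 EGF and compound titrations for 5 h. AP-1 reporter beta-lactamase was detected via CCF4 ratio, giving AC50 for positive and negative modulators.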

In experiment [3] the target is Cytochrome P450 1A2 (Homo sapiens) (UniProt P05177). Description: p450-cyp1a2 (AID 410; calls by dose curve; also: potency is read from the fitted curve at half-maximal effect;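 as to activity change, negative = inhibition: -100% = full effect of reference inhibitor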). Conditions: recombinant CYP1A2, luciferin-ME demethylation, luminescence; series mostly up to 57 µM. In a few lines:
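20nM CYP1A2, 100uM Luciferin-ME (=Km), 100mM KPO4; cpd 10 min RT; +NADPH regen, 60 min RT; stop/detect 20 min; luminescence. Normalized to furafylline 57 uM = full inhibition.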

Experiment [4] in a line: Stat Signaling Pathway (AID 446).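 Also: ME-180 cervical cancer cells given 40 pM IL-6 alongside compound; SIE-controlled beta-lactamase reporter measured as 460/530 nm FRET emission ratio; % is scaled to controls: 0 for no effect and ±100 for the full control effect.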 Conditions: ME-180 SIE beta-lactamase reporter, IL-6 stimulated, 5 h; at 7.69 µM (top of the series) unless noted. In outline:
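Emission at 460 and 530 nm (excitation 405 nm) reports SIE-controlled beta-lactamase in ME-180 cells. Cells received compound with 40 pM IL-6 for 5 hrs at 37 C; data scaled between 300 pM IL-6 and 125 nM JAK-inhibitor controls.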

The target of experiment [5] is Glucocorticoid receptor (Homo sapiens) (UniProt P04150). Put plainly: GR-GFP Redistribution (AID 450;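 active = compounds whose dose series gives a full or clear partial fitted curve of increased nuclear translocation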; also: potency is read from the fitted curve at half-maximal effect). Conditions: U2OS GR-GFP nuclear translocation, laser cytometry, 2 h.
The target is the same in experiment [6]. Description: GR-EFC Redistribution (AID 451; calls by dose curve; also: potency is read from the fitted curve at half-maximal effect). Conditions: CHO-K1 GR-EFC translocation, beta-gal luminescence, 2 h. In a few lines:
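CHO-K1 cells stably expressing nuclear-localized β-gal enzyme acceptor and GR fused C-terminally to the enzyme donor fragment; ligand-driven nuclear translocation restores β-gal by complementation. Compounds titrated up to 46 uM final, 2 h at 37 °C; luminescence read.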

Experiment [7] deals with Mitogen-activated protein kinase 10 (Mus musculus) (UniProt Q61831). Put plainly: JNK3 AlphaScreen Assay (AID 530).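 Also: kinase came from lysate of stimulated human HepG2 cells; signal reports phosphorylation of biotinylated GST-cJun 1-79 at Ser73 with 10 µM ATP; % is scaled to controls: 0 for no effect and ±100 for the full control effect.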 Conditions: JNK3 lysate, c-Jun phosphorylation; series mostly up to 57.1 µM. In a few lines:
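Biotinylated GST-cJun(1-79) served as substrate for JNK3 in HepG2 lysates stimulated with IL-1beta and TNF-alpha. ATP was 10 uM final, pH 7.6. Ser73 phosphorylation was quantified by AlphaScreen (680 nm excitation).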
Background: Alpha assays give light when donor and acceptor beads are brought close together.

Experiment [8] deals with Cytochrome P450 3A4 (Homo sapiens) (UniProt P08684). Put plainly: qHTS Assay for Inhibitors and Substrates of Cytochrome P450 3A4 (AID 884; active = well fitted curve in the direction sought with a large enough effect; an effect the other way counts as inactive or inconclusive; also: nearly all actives have a fitted effect of over 50% in size; also: potency is read from the fitted curve at half-maximal effect). Conditions: recombinant CYP3A4, Luciferin-PPXE luminescence; series mostly up to 57.1 µM. In a few lines: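 Luminescent readout of luciferin produced by CYP3A4 (20 nM) dealkylation of Luciferin-PPXE, 25 uM (its KM). NADPH-driven reaction ran 60 min at RT after 10 min compound preincubation; data scaled to 57 uM ketoconazole as 100% inhibition.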
A general note: Quantitative high-throughput screening tests each substance at several concentrations.

The target is the same in experiment [9]. Put plainly: qHTS Assay for Activators of Cytochrome P450 3A4 (AID 885; active = well fitted curve in the direction sought with a large enough effect; an effect the other way counts as inactive or inconclusive; also: nearly all actives have a fitted effect of over 65% in size). Conditions: recombinant CYP3A4, Luciferin-PPXE luminescence, 60 min; series mostly up to 57.1 µM. In a few lines:
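Activators are scored by enhanced luminescence from CYP3A4 conversion of luciferin-PPXE (25uM, equal to KM) to luciferin, after 60 min at RT with an NADPH-regenerating system.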

A short description of experiment [10]: Confirmation and Secondary Assay for Modulators of Hemoglobin Beta Chain Splicing at IVS2 654 locus (AID 910; active = well fitted curve in the direction sought with a large enough effect; an effect the other way counts as inactive or inconclusive; also: % of control where 0% means no effect). Conditions: HeLa EGFP-654 splicing reporter, GFP fluorescence, 48 h; series mostly up to 38.3 µM. In outline:
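HeLa cells stably carrying EGFP interrupted by mutant beta-globin IVS2-654 intron (CMV-driven) were treated with compound for 2 days at 37C; corrected splicing was scored as total peak GFP intensity per well (488 nm excitation, 500-520 nm emission).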

Experiment [11] in a line: qHTS Assay for Identification of Small Molecule Agonists for Hypoxia Response Element Signaling Pathway (AID 914; active = well fitted activation curve with a large enough effect in the signal ratio, with a control signal flat, not every such curve was filed as active; the % refers to the signal ratio; also: potency is read from the fitted curve at half-maximal effect). Conditions: ME-180 (cervical carcinoma) HRE-bla reporter, beta-lactamase ratio, CoCl2, 17 h; activation: stronger effect = higher value. In a few lines:
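HRE-bla ME-180 cells, overnight plating in Opti-MEM with 0.5% dialyzed FBS; cpd titration + EC50 CoCl2, 17 h, 37 degrees Celsius; CCF4 2.5 h RT; 460/530 nm ratio; AC50.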

Experiment [12] is described as follows: Confirmation and Secondary Assay for Modulators of Hemoglobin Beta Chain Splicing at IVS2 705 locus (AID 930; active = well fitted curve in the direction sought with a large enough effect; an effect the other way counts as inactive or inconclusive;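 also: HeLa cells stably expressing the EGFP-705 splicing reporter; GFP fluorescence per well restored by corrected splicing of the IVS2-705 intron in EGFP; % of control where 0% means no effect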). Conditions: HeLa EGFP-705 splicing reporter, GFP fluorescence, 48 h; series mostly up to 38.3 µM. In outline: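 Read-out: total peak GFP fluorescence per well (488 nm excitation, 500-520 nm emission) by laser-scanning cytometry. Cells: HeLa EGFP-705 splicing reporter, 2 days compound exposure in Optimem/2% FCS.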

Experiment [13] in a line: qHTS Assay for Lipid Storage Modulators (AID 1519; calls by dose curve). Conditions: Drosophila S3 cells, BODIPY lipid droplet/cell ratio, laser cytometry, cells loaded with oleic acid; for activity change, negative = inhibition: at 57.5 µM (top of the series). In outline:
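Cells seeded at 5,000 per well were treated with compounds over a concentration series and loaded with oleic acid (400 uM, as added). Lipid droplet fluorescence (488 nm excitation, 500-530 nm channel) was read by laser-scanning cytometry and normalized to 20 uM Triacsin C.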

Experiment [14] has as its target Ubiquitin carboxyl-terminal hydrolase 1 (Homo sapiens) (UniProt O94782). Put plainly: Inhibitors of USP1/UAF1: Pilot qHTS (AID 504865; active = well fitted curve in the direction sought with a large enough effect; an effect the other way counts as inactive or inconclusive;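 also: rhodamine fluorescence freed from ubiquitin-rhodamine substrate followed over time; top concentration of the series differs between compounds; % is scaled to controls: 0 for no effect and ±100 for the full control effect; nearly all actives have a fitted effect of over 35% in size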). Conditions: purified USP1/UAF1, Ub-rhodamine cleavage fluorescence; series mostly up to 54.9 µM. In outline: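 USP1/UAF1 complex (1nM) preincubated with compound 15 min at room temperature, then Ub-Rho substrate (150nM final) added. Fluorescence read kinetically at 480/540 nm, 6 reads every 60 seconds. Buffer: 50mM HEPES pH 7.8, 0.5mM EDTA, 0.1 mg/ml BSA, 1mM TCEP, 0.01% Tween-20.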

The nature of experiment [15]: NFAT Signaling Pathway (AID 444).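 Also: carbachol stimulus at about its EC50 of 1 µM final; % is scaled to controls: 0 for no effect and ±100 for the full control effect.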 Conditions: Jurkat NFAT-bla M1, carbachol, beta-lactamase ratio, 5 h; at 7.69 µM (top of the series) unless noted. In a few lines:
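Jurkat cells carrying an NFAT-driven β-lactamase reporter and co-transfected muscarinic M1 receptor were treated with compound plus carbachol (1 uM final, an EC50 level) for 5 h at 37 °C. CCF4 loading followed for 1 h at RT; 460/530 nm ratio gave %activity.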

In experiment [16] the target is 3',5'-cyclic-AMP phosphodiesterase 4B (Homo sapiens) (UniProt Q07343). Description: qHTS Assay for Inhibitors of PDE-IV (AID 607; active = well fitted activation curve with a large enough effect in the main read-out, with a control signal flat, not every such curve was filed as active; also: % of control where 0% means no effect). Conditions: HEK293 ACTOne CNG channel cells, membrane potential fluorescence; series mostly up to 22.9 µM. In a few lines: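 The readout is membrane depolarisation from a cAMP-sensing CNG channel, detected with a potential dye at ex 535/em 590. Cells were HEK293-derived (endogenous PDE-IV) at 1000 cells/well, titrated up to 22.9 uM final.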

In experiment [17] the target is Cytochrome P450 2D6 (Homo sapiens) (UniProt P10635). Description: qHTS Assay for Inhibitors and Substrates of Cytochrome P450 2D6 (AID 891; active = well fitted curve in the direction sought with a large enough effect; an effect the other way counts as inactive or inconclusive; also: potency is read from the fitted curve at half-maximal effect; nearly all actives have a fitted effect of over 60% in size). Conditions: recombinant CYP2D6, luciferin-ME EGE luminescence; series mostly up to 57.1 µM. In a few lines:
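Luminescent read-out of luciferin formed by 5 nM human CYP2D6 demethylating 30 uM Luciferin-ME EGE (Km level) over 60 min at room temperature after NADPH regeneration addition. Data normalized to full inhibition by 1.43 uM quinidine.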

Setting [18] is: measured here: cell count channel max response.
The mark [19] stands for this setting: measured here: lipid channel max response.

Records with an inconclusive call do not appear. Active and inactive are the calls of the source. Unless noted, calls follow the shape of the dose curve; as a rule, active = well fitted curve in either direction with a large enough effect (not every such curve was filed as active); inconclusive = small, poorly fitted or top-dose-only effect, or another doubt; inactive = flat fitted curve, though single readings scatter.

Chain of Lysosomal acid glucosylceramidase (Homo sapiens) (P04062 whole entry, looked up): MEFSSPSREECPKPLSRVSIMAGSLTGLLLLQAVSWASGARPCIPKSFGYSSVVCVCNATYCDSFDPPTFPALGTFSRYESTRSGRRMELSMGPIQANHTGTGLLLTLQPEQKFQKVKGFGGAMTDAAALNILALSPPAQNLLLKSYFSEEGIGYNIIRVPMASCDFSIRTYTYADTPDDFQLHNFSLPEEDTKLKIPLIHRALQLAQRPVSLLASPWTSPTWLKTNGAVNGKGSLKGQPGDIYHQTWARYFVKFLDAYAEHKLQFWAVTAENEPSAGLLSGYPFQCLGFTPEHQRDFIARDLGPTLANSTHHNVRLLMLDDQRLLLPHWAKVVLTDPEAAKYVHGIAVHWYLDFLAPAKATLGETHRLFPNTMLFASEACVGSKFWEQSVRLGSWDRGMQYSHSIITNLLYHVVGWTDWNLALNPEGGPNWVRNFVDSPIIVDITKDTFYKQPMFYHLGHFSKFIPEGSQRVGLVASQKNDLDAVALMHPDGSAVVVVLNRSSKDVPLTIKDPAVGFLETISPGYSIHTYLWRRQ
Chain of Glucocorticoid receptor (Homo sapiens) (P04150 whole entry, looked up): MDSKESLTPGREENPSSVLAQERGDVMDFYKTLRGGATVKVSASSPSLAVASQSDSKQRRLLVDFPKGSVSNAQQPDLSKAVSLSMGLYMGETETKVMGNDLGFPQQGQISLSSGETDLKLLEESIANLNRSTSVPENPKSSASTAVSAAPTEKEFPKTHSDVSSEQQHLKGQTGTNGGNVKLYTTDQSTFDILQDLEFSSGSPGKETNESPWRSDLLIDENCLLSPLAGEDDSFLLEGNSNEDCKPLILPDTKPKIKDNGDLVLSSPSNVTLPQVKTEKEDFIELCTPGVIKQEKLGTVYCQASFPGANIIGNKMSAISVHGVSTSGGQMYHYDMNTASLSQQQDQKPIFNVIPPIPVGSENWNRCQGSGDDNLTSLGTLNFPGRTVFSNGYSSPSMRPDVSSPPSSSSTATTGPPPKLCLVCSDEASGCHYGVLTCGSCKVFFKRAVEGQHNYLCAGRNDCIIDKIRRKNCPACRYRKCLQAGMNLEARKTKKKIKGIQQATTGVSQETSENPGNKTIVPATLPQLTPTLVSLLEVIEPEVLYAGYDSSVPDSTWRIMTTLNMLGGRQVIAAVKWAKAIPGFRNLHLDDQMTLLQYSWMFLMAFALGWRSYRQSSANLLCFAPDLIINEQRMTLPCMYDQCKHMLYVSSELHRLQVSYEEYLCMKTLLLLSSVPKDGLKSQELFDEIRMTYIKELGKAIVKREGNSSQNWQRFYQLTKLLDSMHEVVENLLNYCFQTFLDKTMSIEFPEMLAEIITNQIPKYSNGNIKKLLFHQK
Chain of Ubiquitin carboxyl-terminal hydrolase 1 (Homo sapiens) (O94782 whole entry, looked up): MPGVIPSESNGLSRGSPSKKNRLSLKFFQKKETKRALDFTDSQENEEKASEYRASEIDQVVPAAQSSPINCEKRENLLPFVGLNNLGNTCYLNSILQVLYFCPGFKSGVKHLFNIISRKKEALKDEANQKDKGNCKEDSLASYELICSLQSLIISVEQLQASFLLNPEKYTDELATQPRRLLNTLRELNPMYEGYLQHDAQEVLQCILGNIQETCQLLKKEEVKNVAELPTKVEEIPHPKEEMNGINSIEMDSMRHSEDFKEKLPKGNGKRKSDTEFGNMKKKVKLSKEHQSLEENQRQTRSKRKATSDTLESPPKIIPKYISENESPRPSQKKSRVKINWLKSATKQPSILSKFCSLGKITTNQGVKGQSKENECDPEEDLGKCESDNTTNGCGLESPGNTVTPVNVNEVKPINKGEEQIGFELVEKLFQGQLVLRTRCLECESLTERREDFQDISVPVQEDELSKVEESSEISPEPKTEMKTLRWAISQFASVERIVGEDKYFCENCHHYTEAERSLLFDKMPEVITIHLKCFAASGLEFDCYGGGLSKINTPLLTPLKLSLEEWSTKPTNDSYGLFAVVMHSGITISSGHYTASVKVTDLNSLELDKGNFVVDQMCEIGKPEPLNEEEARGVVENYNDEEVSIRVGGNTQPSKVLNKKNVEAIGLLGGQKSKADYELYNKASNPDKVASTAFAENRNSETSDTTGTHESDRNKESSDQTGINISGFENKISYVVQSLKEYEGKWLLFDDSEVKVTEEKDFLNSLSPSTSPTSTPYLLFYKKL
Chain of Cytochrome P450 1A2 (Homo sapiens) (P05177 whole entry, looked up): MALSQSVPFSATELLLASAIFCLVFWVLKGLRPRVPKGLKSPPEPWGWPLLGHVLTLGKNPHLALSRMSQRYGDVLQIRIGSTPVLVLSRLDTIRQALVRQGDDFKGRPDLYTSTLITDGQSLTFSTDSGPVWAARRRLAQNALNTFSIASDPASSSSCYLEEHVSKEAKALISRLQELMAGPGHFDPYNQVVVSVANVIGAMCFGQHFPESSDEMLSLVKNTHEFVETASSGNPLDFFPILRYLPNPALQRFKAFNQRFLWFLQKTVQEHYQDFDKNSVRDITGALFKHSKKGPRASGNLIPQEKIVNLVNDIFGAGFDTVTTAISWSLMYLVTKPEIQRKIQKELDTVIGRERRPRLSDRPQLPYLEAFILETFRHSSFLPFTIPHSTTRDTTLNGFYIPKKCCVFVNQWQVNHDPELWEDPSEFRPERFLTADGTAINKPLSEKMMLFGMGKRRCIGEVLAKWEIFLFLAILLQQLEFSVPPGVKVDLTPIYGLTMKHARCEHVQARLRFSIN
Chain of Cytochrome P450 3A4 (Homo sapiens) (P08684 whole entry, looked up): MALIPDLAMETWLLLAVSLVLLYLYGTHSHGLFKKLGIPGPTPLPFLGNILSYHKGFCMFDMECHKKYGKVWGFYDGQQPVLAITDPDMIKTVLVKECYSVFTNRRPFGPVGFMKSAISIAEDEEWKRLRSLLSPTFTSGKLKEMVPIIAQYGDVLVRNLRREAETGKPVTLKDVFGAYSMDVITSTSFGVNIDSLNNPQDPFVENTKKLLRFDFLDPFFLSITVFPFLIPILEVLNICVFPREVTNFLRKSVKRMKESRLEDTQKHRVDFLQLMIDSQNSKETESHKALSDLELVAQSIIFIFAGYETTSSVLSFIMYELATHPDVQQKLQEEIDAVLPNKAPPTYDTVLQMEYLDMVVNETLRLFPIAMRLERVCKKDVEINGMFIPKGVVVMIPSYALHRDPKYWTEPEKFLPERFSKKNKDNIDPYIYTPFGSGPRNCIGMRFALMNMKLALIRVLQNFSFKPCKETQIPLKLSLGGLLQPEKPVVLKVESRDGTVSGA
Chain of 3',5'-cyclic-AMP phosphodiesterase 4B (Homo sapiens) (Q07343 whole entry, looked up): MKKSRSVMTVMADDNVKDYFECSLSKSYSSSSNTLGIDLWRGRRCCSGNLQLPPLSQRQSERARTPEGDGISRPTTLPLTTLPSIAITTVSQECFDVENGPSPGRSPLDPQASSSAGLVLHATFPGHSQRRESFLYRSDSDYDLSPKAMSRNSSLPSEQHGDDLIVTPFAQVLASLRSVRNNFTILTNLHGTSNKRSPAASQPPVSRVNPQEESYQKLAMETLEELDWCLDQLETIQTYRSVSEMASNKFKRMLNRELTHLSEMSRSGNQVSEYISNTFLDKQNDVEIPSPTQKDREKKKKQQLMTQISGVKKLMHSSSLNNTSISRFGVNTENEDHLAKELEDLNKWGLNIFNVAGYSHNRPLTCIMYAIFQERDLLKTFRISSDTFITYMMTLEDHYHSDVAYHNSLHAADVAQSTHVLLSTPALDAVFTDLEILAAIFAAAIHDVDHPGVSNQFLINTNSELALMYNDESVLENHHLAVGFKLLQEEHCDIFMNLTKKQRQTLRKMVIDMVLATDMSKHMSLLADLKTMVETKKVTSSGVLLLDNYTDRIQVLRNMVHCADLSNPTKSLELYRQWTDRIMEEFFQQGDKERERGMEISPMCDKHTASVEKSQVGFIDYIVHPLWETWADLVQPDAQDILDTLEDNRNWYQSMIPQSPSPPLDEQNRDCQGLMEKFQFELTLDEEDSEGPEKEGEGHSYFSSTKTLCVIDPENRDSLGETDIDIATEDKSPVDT
Chain of Cytochrome P450 2D6 (Homo sapiens) (P10635 whole entry, looked up): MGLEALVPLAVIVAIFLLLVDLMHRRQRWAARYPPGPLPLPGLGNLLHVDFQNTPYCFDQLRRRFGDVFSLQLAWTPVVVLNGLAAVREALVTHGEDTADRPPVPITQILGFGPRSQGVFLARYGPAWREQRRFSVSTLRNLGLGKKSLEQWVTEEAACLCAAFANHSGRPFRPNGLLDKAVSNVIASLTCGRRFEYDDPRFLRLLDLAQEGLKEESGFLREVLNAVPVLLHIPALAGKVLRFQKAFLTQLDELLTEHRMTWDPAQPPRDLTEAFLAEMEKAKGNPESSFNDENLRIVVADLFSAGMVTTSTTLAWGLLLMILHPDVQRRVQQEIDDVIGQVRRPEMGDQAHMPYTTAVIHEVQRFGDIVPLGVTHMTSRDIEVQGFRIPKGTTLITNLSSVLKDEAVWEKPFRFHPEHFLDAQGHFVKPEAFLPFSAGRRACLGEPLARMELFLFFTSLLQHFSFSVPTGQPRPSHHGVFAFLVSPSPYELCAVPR

Turning to `Cc1ccccc1-c1cncnc1NCCN1CCOCC1`, the Potency in [1] is > 11.4 µM (inactive); in experiment [3] it was 15.8 µM (active); in experiment [5], > 46 µM (inactive); in experiment [6] it was > 46 µM (inactive); in experiment [8] it was 1.58 µM (active); in experiment [11], 3.16 µM (active). Besides, the activity change, negative = inhibition in [2] is 24.4% (inactive); in [13], 4.31% (inactive). Besides, the activity, negative = inhibition in experiment [4] was 7.48% (inactive). Moreover, the Potency result in experiment [7], in experiment [9], in experiment [10] and in experiment [14] was “inactive” throughout. In [12], the outcome was inactive. Moreover, the values for the max response in [13] (setting [18]) and in experiment [13] (setting [19]) were 0.273% and 3.28%, respectively.
`Cc1cnc(CNc2ccnc(-c3ccc(N(C)C)cc3)n2)cn1`: the Potency in experiment [1] was > 11.4 µM (inactive); in experiment [3], 2.51 µM (active); in experiment [5], > 46 µM (inactive); in experiment [6], > 46 µM (inactive). Also, the results for the activity change, negative = inhibition in experiment [2], in [15] and in experiment [13] were 8.41% (inactive), -1.95% (inactive) and 8.28% (inactive), respectively. For the same compound, the Potency result in experiment [7], in experiment [16] and in [9] was “inactive” throughout. Besides, the compound was called inactive in experiment [12]. The max response in experiment [13] (setting [18]) was -9.25%; in experiment [13] (setting [19]) it was 1.54%.
For the compound `Cc1ccccc1-c1cncnc1N1CCNCC1`, the Potency in experiment [1] was > 11.4 µM (inactive); in [5], > 46 µM (inactive); in [6], > 46 µM (inactive). Moreover, the results for the activity change, negative = inhibition in [2], in experiment [15] and in experiment [13] were -3.42% (inactive), 10.1% (inactive) and 10.2% (inactive), respectively. The activity, negative = inhibition in [4] was 1.91% (inactive). For the same compound, the Potency result in experiment [7], in [16], in [10] and in [14] was “inactive” each time. Also, in experiment [12], the compound was classed as inactive. The max response in experiment [13] (setting [18]) was found to be 11%; in experiment [13] (setting [19]), 18.8%.
For the compound `COc1ccccc1CN1CC[C@@]2(CCCN(C(=O)c3cc(C(F)(F)F)cc(C(F)(F)F)c3)C2)C1`, the Potency is > 11.4 µM (inactive) in experiment [1], 15.8 µM (active) in [3] and > 46 µM (inactive) in experiment [6]. For the same compound, the activity change, negative = inhibition was -0.111% (inactive) in experiment [2] and 2.5% (inactive) in [13]. Besides, in experiment [4], the activity, negative = inhibition was 4.98% (inactive). Besides, the Potency result in experiment [7] and in [16] was “inactive” each time. Besides, the max response in [13] (setting [18]) is 2.09%; in experiment [13] (setting [19]), 7.48%.
Regarding `c1ccc(C(c2ccccc2)N2CC3(CCNCC3)C2)cc1`, the Potency was > 11.4 µM (inactive) in [1], 15.8 µM (active) in experiment [3], > 46 µM (inactive) in experiment [6] and 2.51 µM (active) in experiment [17]. Besides, the activity change, negative = inhibition in experiment [2] is 14% (inactive); in experiment [13], 0.527% (inactive). Moreover, the Potency result in [7] and in experiment [8] was “inactive” each time. For the same compound, the max response in [13] (setting [18]) was -0.423%; in experiment [13] (setting [19]) it was 0.5%.
Turning to `CS(=O)(=O)Nc1cccc(-c2nc(N3CCNCC3)c3ccccc3n2)c1`, the Potency was > 11.4 µM (inactive) in experiment [1], 20 µM (active) in experiment [3], > 46 µM (inactive) in experiment [5] and > 46 µM (inactive) in [6]. Also, the results for the activity change, negative = inhibition in [2] and in experiment [13] were 5.71% (inactive) and 5.5% (inactive), respectively. In addition, the activity, negative = inhibition in experiment [4] was 2.63% (inactive). In addition, the Potency result in experiment [7], in [16], in experiment [10] and in [14] was “inactive” each time. Moreover, the compound was called inactive in experiment [12]. Further, the values for the max response in experiment [13] (setting [18]) and in [13] (setting [19]) were 12.3% and 18.5%, respectively.
Regarding `COc1ccc(NC(=O)N2CC[C@@]3(CCCN(C(=O)c4cc(C(F)(F)F)cc(C(F)(F)F)c4)C3)C2)cc1`, the Potency in experiment [1] was > 11.4 µM (inactive); in experiment [6], > 46 µM (inactive). Also, the activity change, negative = inhibition was -20.8% (inactive) in experiment [2], 12.7% (inactive) in experiment [15] and 6.21% (inactive) in experiment [13]. The Potency result in experiment [3], in experiment [7], in experiment [16] and in [9] was “inactive” in each case. Also, the activity, negative = inhibition in experiment [4] was -6.2% (inactive). Also, the max response amounted to 0.894% in experiment [13] (setting [18]) and 10.8% in experiment [13] (setting [19]).
